Assay outcomes from PubChem.
Nrf2 inh: blocks Nrf2 signaling. A549 ARE-Fluc reporter, luciferase luminescence, 18-24 h. Potency, µM (series often up to 46 µM), inactives show at the highest dose activity change, negative = inhibition, actives largely listed as inhibitors. 2.1% of 360,000 active; note: % is set by controls: 0 for no effect and ±100 for the full control effect; nearly all actives have a fitted effect of over 60% in size
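Quantitative HTS in A549 cells stably bearing an antioxidant response element-firefly luciferase construct. Inhibition of Nrf2-driven transcription was scored by luminescence after 18-24 h of compound exposure at 37 °C.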
S2 tox: cell viability loss in ATXN counter-screen; S2 cells (HEK-293 line with an ATXN2-luciferase reporter) viability, CellTiter-Fluor protease fluorescence, 24 h; Potency, µM (top dose mostly 56.7 µM), hits mostly cytotoxic; 0.49% of 400,000 active; AID 651635; note: nearly all actives have a fitted effect of over 40% in size
TGFb inhibitor: inhibitors of TGF-b signaling | HepG2 CAGA-GFP TGF-b/SMAD3 reporter, GFP fluorescence, 18 h; TGF-beta stimulated, 500 pg/mL final | Potency, µM (series often up to 46.1 µM), inactives show at the top dose activity, negative = inhibition, most hits filed as inhibitors | 1.2% of 410,000 active | AID 588855; note: % is set by controls: 0 for no effect and ±100 for the full control effect; nearly all actives have a fitted effect of over 65% in size
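Inhibition was scored as loss of TGF-beta-induced (500 pg/mL final, 18 hours, 37 degrees C) GFP in HEPG2 cells carrying a CAGA-GFP reporter, in DMEM with 1% FBS. Well GFP was summed per cell; Activity was normalised to unstimulated and stimulated DMSO wells, then concentration-response fitting.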
ATXN2 expr inh: ATXN2 expression inhibition. 0.72% of 360,000 active. HEK-293 ATXN2-luciferase reporter, luminescence, 24 h. Potency, µM (highest dose often 57 µM), for the others: at the highest dose activity change, negative = inhibition, hits mostly inhibitors. AID 1745845; note: % is set by controls: 0 for no effect and ±100 for the full control effect; nearly all actives have a fitted effect of over 55% in size
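qHTS (up to 57 uM final) was run with 24 h compound exposure of reporter cells at 37 °C. Each well was multiplexed: SteadyGlo luminescence measured ATXN2-luciferase expression after a fluorogenic Gly-Phe-AFC viability readout (25 uM final).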
HepG2 viability: counter-screen for TGF-b inhibitors: cytotoxicity in HepG2 cells | Potency, µM (highest dose often 46.1 µM), for the others: top-dose activity change, negative = cytotoxicity, most hits filed as cytotoxic | 0.76% of 410,000 active | HepG2 CAGA-GFP viability, ATP luminescence, 18 h
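CellTiter-Glo luminescence gave cytotoxicity after 18 hours at 37 degrees C. The cells were HepG2 CAGA-GFP in 1% FBS DMEM, stimulated with 500 pg/mL TGF-beta after compound addition. %Activity was normalised to no-cell wells (complete cell-killing) and DMSO (no toxicity), and curves were fitted and classified.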
A549 tox: counter-screen for Nrf2 inhibitors: cytotoxicity in A549 cells; A549 ARE-Fluc cells, CellTiter-Fluor viability, 18-24 h; Potency, µM (doses to about 46 µM), for the others: at the highest dose activity change, negative = cytotoxicity, most hits filed as inhibitors; 0.16% of 390,000 active; note: % is set by controls: 0 for no effect and ±100 for the full control effect
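A549 ARE_Fluc cells in 5% FBS OPTI-MEM were exposed to compounds in concentration-response for 18-24 h at 37 deg C. Viability was read by CellTiter-Fluor fluorescence (Ex 405/Em 525) after 30 min, before the luciferase read.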
The depositor's hits bear a star; i = inactive; ? = inconclusive; · = no result given; ! = not active in a repeat; [ ] = another dose, or the depositor's remark. Rows were chosen to be rich in hits. Some 3.8% of all compounds tested hit in one or more screens of this group. Calls come from the whole dose curve; as a rule, active = well fitted curve in the direction sought with a large enough effect; inconclusive = small, poorly fitted or top-dose-only effect, or another doubt; inactive = no such curve, though single readings can be large; an effect the other way counts as inactive or inconclusive. Potency is the fitted concentration of half-maximal effect.

SMILES | Nrf2 inh | S2 tox | TGFb inhibitor | ATXN2 expr inh | HepG2 viability | A549 tox
Cc1ccc2c(c1)C(Cc1nc3ccccc3c(=O)n1-c1ccc(Br)cc1)C(=O)N2 (configuration not stated) | ? | 25µM* | ? | 0% | -17% | ?
Cc1nn(Cc2ccccc2)c(Cl)c1C(=O)OCC(=O)N1CCCC1 | 11% | i | 22% | · | 37% | 1%
CCOC(=O)N1CCC(NC(=O)c2ccc3c(c2)N(Cc2cccc(C)c2)C(=O)c2ccccc2S3(=O)=O)CC1 | -5% | i | ? | -10% | 9% | -20%
COc1ccc(CCNS(=O)(=O)c2ccc3c(c2)oc(=O)n3C)cc1OC | 17% | i | -7% | -8% | -6% | 13%
CC1=CC2/C=C(\C)CCC(O)C(O)/C=C/C(=O)C23C(=O)NC(CC(C)C)C3C1C (configuration not stated) | 15µM* | · | 3.2µM* | ? | -117% | 16µM*
COc1ccc2nc(NC(=O)c3nc(S(=O)(=O)Cc4cccc(C)c4)ncc3Cl)sc2c1 | -16% | · | ? | · | -97% | -29%
CC1CCN(C(CC(=O)c2ccccc2)C(=O)c2ccccc2)CC1 (configuration not stated) | ? | i | ? | ? | 22µM* | -4%
COc1ccc(C)cc1NC(=O)C1CCN(S(=O)(=O)c2ccc3[nH]c(=O)oc3c2)CC1 | ? | i | -8% | -3% | -34% | -1%
O=C1NC(=O)N(Cc2ccccc2)C(=O)/C1=C/C=C/c1ccco1 | -12% | 20µM* | 11µM* | ? | -17% | -15%
COc1ccc(NC(=O)CCn2cnc3onc(-c4ccc(F)cc4)c3c2=O)cc1OC | 23µM* | ? | ? | ? | -20% | -14%
Cc1ccc(NC(=O)CN2C(=O)CN=C(c3ccccc3)c3ccccc32)c(C)c1 | 7% | i | 7% | -1% | -29% | -8%
N=c1c2c(n(Cc3ccc(Cl)cc3Cl)c3c1CCC3)CCCC2 | 13µM* | i | -12% | ? | -22% | ?
COC(=O)C1=C(c2cc3ccccc3s2)C[C@@H]2CC[C@H]1N2C(=O)NC1CCCCC1 | ? | ? | ? | ? | -45% | -19%
O=C(O)c1cccs1 | · | · | 5% | · | 16% | ·
Cc1cccc(CN2C(=O)CN=C(c3ccccc3)c3cc(Cl)ccc32)c1 | · | · | 16µM* | · | -41% | 1%
Cc1ccc(-c2cc(C(F)F)n3ncc(C(=O)N4CCc5ccccc5C4)c3n2)cc1 | ? | i | 11µM* | · | -13% | -2%
O=C(Nc1ccccc1C(F)(F)F)c1cccn(Cc2ccccc2)c1=O | · | i | 19% | 11% | 2% | 1%
Oc1cc(Cl)ccc1Oc1ccc(Cl)cc1Cl | 4% | 40µM*! | 18µM* | 40µM*! | -65% | 2%
CC(=O)OC1CC(OC2C(O)CC(OC3C(O)CC(OC4CCC5(C)C(CCC6C5CCC5(C)C(C7=CC(=O)OC7)CCC65O)C4)OC3C)OC2C)OC(C)C1OC1OC(CO)C(O)C(O)C1O (configuration not stated) | 0.037µM* | ? | ? | 0.0075µM* | -41% | ?
CC(C)c1ccc(NC(=O)CN2C(=O)CN=C(c3ccccc3)c3ccccc32)cc1 | 6% | ? | -1% | 7% | 5% | -2%
COc1cccc(-n2cnc3sc(-c4ccccc4)cc3c2=O)c1 | ? | i | 0% | 25% | 0% | 2%
COc1ccc(CCNC(=O)c2ccc3c(c2)CCN3S(=O)(=O)c2ccc(C)cc2)cc1OC | ? | ? | -18% | -12% | -18% | -3%
COc1ccc(-n2nc(C(=O)NCC(=O)N3CCC4(CC3)OCCO4)c3ccccc3c2=O)cc1Cl | ? | i | 1% | 79% | 0% | -1%
C[CH2][Hg][S]c1ccccc1C(=O)O | ? | 4.5µM* | 4.5µM* | 6.3µM* | 2.5µM* | 16µM*
O=C1NC(=S)NC(=O)C1=Cc1cccn1-c1ccc(O)cc1 | -4% | 19µM* | ? | 24µM* | -108% | -6%
SMILES | Nrf2 inh | S2 tox | TGFb inhibitor | ATXN2 expr inh | HepG2 viability | A549 tox
C[N+]1(C)[C@@H]2CC(OC(=O)[C@H](CO)c3ccccc3)C[C@H]1[C@H]1O[C@@H]12 (some centres not stated) | · | · | · | -2% | · | ·
Cc1cc(NC(=O)CCl)no1 | 16µM* | ? | ? | 5%[11.3 µM] | -37% | ?
CN1C(=O)/C(=C/C=C/c2ccco2)C(=O)NC1=S | 0% | i | ? | 3% | -11% | -4%
N=c1c2c(-c3ccccc3)c(-c3ccccc3)n(Cc3ccccc3)c2ncn1C1CCC(O)CC1 (configuration not stated) | · | · | · | 24µM* | · | ·
Nc1ccc(N=Nc2ccccc2)cc1 | ? | 22µM*! | -9% | 0% | -5% | ?
Cc1cc(OC(=O)N(C)C)nc(SCc2c(Cl)cccc2Cl)n1 | ? | i | -27% | · | 8.9µM* | 7%
COc1cccc2c1C(=O)c1c(O)c3c(c(O)c1C2=O)C[C@@](O)(C(=O)CO)CC3OC1CC(N2CCOC(OC)C2)C(O)C(C)O1 (some centres not stated) | · | 45µM* | · | 28µM* | · | ·
O=C(O)[C@@H]1C[C@H]2C[C@@H](CP(=O)(O)O)CC[C@H]2CN1 | 15% | · | -15% | · | -15% | 7%
